Screens deposited in PubChem BioAssay by National Center for Advancing Translational Sciences (NCATS).
Cycloheximide cs = Cycloheximide Counterscreen for Small Molecule Inhibitors of Shiga Toxin; max response, %; AID 2314, 2010; 12% of 300,000 active; cell reporter, cycloheximide protein synthesis inhibition counterscreen; in the data active = max response mostly above about 13%, no sharp cut-off; inactive = mostly below about 14%; also: read at 38.3 µM for the half of the compounds with a filed dose
AMA1 RON2 block = qHTS for Inhibitors of AMA1-RON; Towards Development of Antimalarial Drug Lead: Primary Screen | Plasmodium falciparum AMA1 (3D7) - RON2 peptide interaction | AlphaScreen AMA1-biotinylated RON2 peptide binding | Potency, µM (series often up to 58.2 µM), usual class: inhibitors | 0.2% of 360,000 active | AID 720542, 2013; also: nearly all actives have a fitted effect of over 45% in size
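AMA1 (3D7) with his tag at 25 nM final met compounds first, then biotinylated RON2 peptide at 25 nM; detection used donor plus acceptor beads, 10 µg/mL apiece, read by AlphaScreen after 30 min at room temperature.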
AmpC no deterg = qHTS Inhibitors of AmpC Beta-Lactamase (assay without detergent). P00811. AmpC nitrocefin hydrolysis, absorbance 480 nm, 0.0001% Triton. Potency, µM (titrated, usually from 57.1 µM), most hits filed as inhibitors. 0.52% of 330,000 active. AID 485341, 2010; also: nearly all actives have a fitted effect of over 20% in size
Target sequence (P00811 whole entry, looked up): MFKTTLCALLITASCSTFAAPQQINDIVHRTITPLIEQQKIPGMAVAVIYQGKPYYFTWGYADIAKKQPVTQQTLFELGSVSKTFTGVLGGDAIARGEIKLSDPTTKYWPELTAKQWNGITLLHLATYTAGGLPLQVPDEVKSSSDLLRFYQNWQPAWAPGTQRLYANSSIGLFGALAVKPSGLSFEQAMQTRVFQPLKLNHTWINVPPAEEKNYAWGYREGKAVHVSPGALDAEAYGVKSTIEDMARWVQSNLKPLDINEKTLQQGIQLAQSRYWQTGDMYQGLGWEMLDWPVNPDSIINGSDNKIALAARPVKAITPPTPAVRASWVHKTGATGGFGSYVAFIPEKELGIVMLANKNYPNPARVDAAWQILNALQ
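20 mM phosphate pH 7.0 + 0.01% (detergent screen) or 0.0001% Triton X-100; 5.3 nM AmpC reagent; cpd preinc 15 min RT; nitrocefin (800 uM stock) to start; A480 q20 s × 4 min; Activity was normalised to no-enzyme and no-compound control wells.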
SARS PLpro yeast = qHTS of Yeast-based Assay for SARS-CoV PLP | S. cerevisiae expressing SARS-CoV PLpro, growth rescue | Potency, µM (highest dose often 32.9 µM), most hits filed as activators | 0.19% of 330,000 active | AID 485353, 2010; calls by dose curve; also: nearly all actives have a fitted effect of over 55% in size
Shiga inhibitor = A qHTS for Small Molecule Inhibitors of Shiga Toxin | Vero cells, Shiga toxin protein synthesis inhibition reporter | inhibition, % at 38.7 µM | 9.2% of 290,000 active | AID 2315, 2010; in the data active = inhibition mostly above about 28%, no sharp cut-off; inactive = mostly below about 43%
AmpC inh detg = qHTS Inhibitors of AmpC Beta-Lactamase (assay with detergent); 0.041% of 370,000 active; P00811; AID 485294, 2010; AmpC hydrolysis of nitrocefin, absorbance 480 nm, 0.01% Triton; Potency, µM (highest dose often 114 µM), usual class: inhibitors; also: nearly all actives have a fitted effect of over 25% in size
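20 mM phosphate pH 7.0 + 0.01% (detergent screen) or 0.0001% Triton X-100; 5.3 nM AmpC reagent; cpd preinc 15 min RT; nitrocefin (800 uM stock) to start; A480 q20 s × 4 min; Activity was normalised to no-enzyme and no-compound control wells.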
Large screens that a line does not name were inactive. Shown is part of a subset that was picked to be rich in hits. Unless noted, calls follow the shape of the dose curve; as a rule, active = well fitted curve in the direction sought with a large enough effect; inconclusive = small, poorly fitted or top-dose-only effect, or another doubt; inactive = no such curve, though single readings can be large; an effect the other way counts as inactive or inconclusive.

O=C(c1ccccc1)N1CCc2ccccc21	none
Cc1ccc(C(C)C)c(OCc2ccc(C(=O)N/N=C/c3ccc(O)cc3O)cc2)c1	SARS PLpro yeast 3.16µM
CCOC(=O)c1cc(-c2ccccc2)n(-c2cccc(C(=O)NC(C)CC)c2)c1C (stereo not given)	none (no result: Cycloheximide cs, AMA1 RON2 block, AmpC no deterg, SARS PLpro yeast, Shiga inhibitor)
CCOc1cc(CNc2ccc(C(=O)O)cc2)ccc1OCc1ccccc1	none (no result: Cycloheximide cs, AMA1 RON2 block, AmpC no deterg, SARS PLpro yeast, Shiga inhibitor)
COc1ccc(OC)c(/C=N/Nc2nncn2/N=C/c2cc(OC)ccc2OC)c1	none
CC(=O)c1ccc(OCc2cc(C(=O)N(C)CCOc3ccc(C)cc3)no2)cc1	Cycloheximide cs 47, Shiga inhibitor 81
O=C(c1cc(-c2ccc(Br)cc2)on1)N1CCc2ccccc2C1	AmpC inh detg inconclusive
Cc1ccc(NC(=O)NCCN2CCCCC2)cc1C	none
CCC(C(=O)Nc1ccccc1OC)n1c(C(=O)OC)cc2sc(Cl)cc21 (stereo not given)	none (no result: Cycloheximide cs, AMA1 RON2 block, AmpC no deterg, SARS PLpro yeast, Shiga inhibitor)
CC(Oc1ccc(F)cc1)C(=O)Nc1cc(C(F)(F)F)ccc1-n1cncn1 (stereo not given)	none (no result: Cycloheximide cs, Shiga inhibitor)
CC(=O)c1cccc(NC(=O)c2cc(Cl)sc2Cl)c1	Cycloheximide cs 25, Shiga inhibitor 39
COc1ccc(NC(=O)Nc2ncccc2C)cc1	Cycloheximide cs 20, Shiga inhibitor 63, AmpC inh detg inconclusive
CCOC(=O)c1cnc2c(ccc3ccccc32)c1N	Cycloheximide cs 34.3 (no result: Shiga inhibitor)
Cc1ccc(N/C=C2\CCCCC2=O)c(C)c1	AmpC inh detg inconclusive
CCC(=O)Nc1ccc(C(=O)CN2CCC(C)CC2)cc1	none (no result: AMA1 RON2 block)
O=C(CN(Cc1ccco1)S(=O)(=O)c1ccccc1)N/N=C/c1cccc(O)c1	Shiga inhibitor 48.1
CSc1nn(-c2ccc(C(=O)OCC(=O)NC(=O)NC(C)C)cc2)c(=S)s1	Cycloheximide cs 27
O=C(Nc1nc(-c2ccccc2)cs1)c1ccccc1F	Cycloheximide cs 41, Shiga inhibitor 62
O=C(CSc1ccc(-c2ccco2)nn1)N1CCCCCC1	Shiga inhibitor 51
CN(C)c1ccc(P(=O)(Nc2cccc(C(F)(F)F)c2)N2CCOCC2)c(NC(=O)c2cccs2)c1 (stereo not given)	none
Cn1c(=O)c2cc(C(=O)NCCCN3CCN(c4cccc(Cl)c4)CC3)sc2c2ccccc21	none (no result: Cycloheximide cs, AMA1 RON2 block, AmpC no deterg, SARS PLpro yeast, Shiga inhibitor)
O=S(=O)(Cc1cc(-c2ccccc2Cl)no1)c1ccccc1	Cycloheximide cs 38, Shiga inhibitor 121
O=C(CSc1nnc(-c2ccc(C(F)(F)F)cn2)o1)Nc1cccc(Cl)c1	Cycloheximide cs 17, AmpC no deterg inconclusive
CC(C)CN(C(=O)CN(C)S(=O)(=O)c1ccc(Cl)cc1)C1CCS(=O)(=O)C1 (stereo not given)	none
CC(C)OP(=O)(OC(C)C)C(Nc1ccccc1)c1cccc2c1OCO2 (stereo not given)	Cycloheximide cs 23
O=C(O)CC/C(=C\c1ccc(N2CCOCC2)c([N+](=O)[O-])c1)c1nc2ccccc2s1	Cycloheximide cs 11
CCOC(=O)C1CCN(C(=O)CCCOc2ccccc2)CC1	Cycloheximide cs 36, Shiga inhibitor 64
COc1ccc(/C=C2/C(=O)N(CC3CCCO3)C(=S)N2C)c(OC)c1 (stereo not given)	AmpC inh detg inconclusive
Cc1sc(N)nc1-c1ccc2c(c1)OCCO2	Cycloheximide cs 17, Shiga inhibitor 53
CCn1cnc2c(oc3ccccc32)c1=O	Cycloheximide cs 24
COc1ccc(/C=N/OCC(=O)NC(c2ccccc2)c2ccccc2)cc1OC	AmpC inh detg inconclusive
O=C(NCC(c1cccnc1)N1CCc2ccccc2C1)C(=O)Nc1ccccc1F (stereo not given)	none (no result: Cycloheximide cs, AMA1 RON2 block, AmpC no deterg, SARS PLpro yeast, Shiga inhibitor)
COc1cccc(Cc2nc3ccccc3nc2SCC(=O)Nc2cc(OC)ccc2OC)c1	none (no result: Cycloheximide cs, AMA1 RON2 block, AmpC no deterg, SARS PLpro yeast, Shiga inhibitor)
CN1CCc2c(sc3c2C(=O)NC(c2ccc(OC(=O)c4ccccc4)cc2)N3)C1 (stereo not given)	none (no result: Cycloheximide cs, AMA1 RON2 block, AmpC no deterg, SARS PLpro yeast, Shiga inhibitor)
O=C(Cc1cccs1)NCc1ccccc1	AmpC inh detg inconclusive
Cc1cc2nc(-c3ccc(SCC(=O)N4CCN(C(=O)c5ccco5)CC4)nc3)[nH]c2cc1C	Cycloheximide cs 20, Shiga inhibitor 26
Cc1c(C(=O)NCc2cccs2)oc2ccc(Br)cc12	Cycloheximide cs 30
Cc1cccc(C(=O)Nc2ccc(NC(=O)c3cccc(C)c3)cc2)c1	none (no result: Cycloheximide cs, AmpC no deterg, SARS PLpro yeast, Shiga inhibitor, AmpC inh detg)
COc1ccc(/C=N/NC(=S)Nc2ccccc2)cc1COc1cccc(C)c1C	Shiga inhibitor 31
CCCC(=O)Nc1ccc2oc(-c3cncc(Br)c3)nc2c1	Cycloheximide cs 48, Shiga inhibitor 58
COc1cc(C(=O)/C=C/c2cccnc2)ccc1O	Cycloheximide cs 16
COc1ccc2nc(NC(=O)c3ccc(-c4cccc([N+](=O)[O-])c4)o3)sc2c1	none (no result: AMA1 RON2 block)
COc1cccc(Cn2nnc(C(=O)NCc3ccc4c(c3)OCO4)c2N)c1	AmpC no deterg 35µM
O=C(O)CCC(=O)N1CCN(S(=O)(=O)c2cccs2)CC1	none
C=CCn1c(C)nc2c(sc3nc4c(cc32)COC(C)(C)C4)c1=O	Cycloheximide cs 43, Shiga inhibitor 50
O=C(Cc1cccs1)Nc1nnc(SCC(=O)NC2CCCCC2)s1	AmpC inh detg inconclusive
CCCCCC(=O)Nc1ccc2oc(-c3cncc(Br)c3)nc2c1	Cycloheximide cs 26
CCCN(CCC)S(=O)(=O)c1ccc(NC(=O)C2CCCO2)cc1 (stereo not given)	none
O=C(NCc1cccc(C(F)(F)F)c1)c1cc(-c2ccccc2)nn1CC1CC(c2cccnc2)=NO1 (stereo not given)	none (no result: Cycloheximide cs, AmpC no deterg, SARS PLpro yeast, Shiga inhibitor, AmpC inh detg)
O=C(N/N=C/c1ccncc1)c1ccc(COc2cccc3cccnc23)cc1	none
COC(=O)c1cc2c(N)c(C(=O)c3ccccc3)sc2nc1C(OC)OC	Cycloheximide cs 24
O=C(O)CN1C(=O)C=CC1=O	none (no result: Cycloheximide cs, AmpC no deterg, SARS PLpro yeast, Shiga inhibitor, AmpC inh detg)
CSC(=NCCCN1CCOCC1)NS(=O)(=O)c1cccs1	none
O=C(NCCc1cnc[nH]1)c1ccc(-c2ccccc2)cc1	Cycloheximide cs 30, Shiga inhibitor 55
Cc1ccc(NC(=S)N2CCN(c3ccccn3)CC2)c(C)c1	none
